Source: PubChem (several laboratories)
Compounds with a hit are over-represented: about 5% of the library has one in this group of screens.
SENP8 block-1: SENP8 protease inhibitors, primary screen, biochemical, luminescence. Sentrin-specific protease 8 (Homo sapiens), Q96LD8. purified SENP8, Z-RLRGG-aminoluciferin cleavage. inhibition, % at 10 µM. hit rate 1.2% among 330,000; in the data active = inhibition above about 50%
SENP6 block: SENP6 protease inhibitors, primary screen, biochemical, luminescence, uHTS; Sentrin-specific protease 6 (Homo sapiens), Q9GZR1; Recombinant SENP6 catalytic domain, aminoluciferin luminescence; inhibition, % at 10 µM; hit rate 1.8% among 330,000; AID 2599, 2010;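 active = inhibition above about 50% at the single tested dose, limit read from the data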;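 note: plate controls were DMSO wells with enzyme for no effect and DMSO wells lacking enzyme for full effect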
Target sequence (Q9GZR1 628-1112 limits assumed): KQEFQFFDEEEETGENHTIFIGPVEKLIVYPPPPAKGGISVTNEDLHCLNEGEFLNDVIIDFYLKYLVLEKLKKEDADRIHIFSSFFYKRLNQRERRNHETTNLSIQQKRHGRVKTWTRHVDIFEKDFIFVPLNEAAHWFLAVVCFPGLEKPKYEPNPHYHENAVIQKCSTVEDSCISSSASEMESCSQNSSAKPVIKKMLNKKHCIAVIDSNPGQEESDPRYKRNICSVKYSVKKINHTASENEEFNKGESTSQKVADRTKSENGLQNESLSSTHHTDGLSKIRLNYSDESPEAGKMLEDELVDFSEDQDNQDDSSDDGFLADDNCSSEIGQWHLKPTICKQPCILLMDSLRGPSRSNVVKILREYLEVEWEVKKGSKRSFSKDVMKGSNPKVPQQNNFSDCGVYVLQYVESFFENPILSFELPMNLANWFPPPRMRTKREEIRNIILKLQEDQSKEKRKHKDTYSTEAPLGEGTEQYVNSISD
EBI2 antag: EBI2 receptor antagonists, beta-arrestin recruitment, primary screen, cell-based, luminescence, 7a,25-OHC stimulation, uHTS. G-protein coupled receptor 183 (Homo sapiens), P32249. 7a,25-OHC stimulated. inhibition, % at 5 µM. hit rate 0.81% among 360,000. AID 651636, 2012; in the data active = inhibition above about 38%;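 note: enzyme fragment complementation signal reports receptor beta-arrestin coupling in cells; 0% = agonist plus DMSO wells and 100% = wells without agonist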
SENP8 block-2: human SENP8 protease inhibitors, primary screen, biochemical, fluorescence, Nedd8 protein substrate, uHTS; Sentrin-specific protease 8 (Homo sapiens), Q96LD8; recombinant SENP8; inhibition, % at 20 µM; hit rate 0.64% among 360,000; AID 602440, 2012; in the data active = inhibition mostly above about 40%, no sharp cut-off; inactive = mostly below about 27%
AHR activator: AHR activators, primary screen, cell-based, luminescence, luciferase reporter, human; Aryl hydrocarbon receptor (Homo sapiens), P35869; AHR-responsive luciferase reporter cells; activation, % at 5 µM; hit rate 2.5% among 320,000; AID 2796, 2010; in the data active = activation above about 47%;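 note: 0% = vehicle wells and 100% = reference agonist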
SENP7 inh: SENP7 protease inhibitors, primary screen, biochemical, luminescence, uHTS. hit rate 1.5% among 330,000. recombinant SENP7, Z-RLRGG-aminoluciferin luminescence, 40 min. inhibition, % at 5 µM. AID 434973, 2010. Sentrin-specific protease 7 (Homo sapiens), Q9BQF6;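 active = inhibition above about 50% at the single test dose, limit read from the data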;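 note: plate controls were DMSO with enzyme for no effect and no enzyme buffer wells for full effect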
The depositor's hits bear a star; i = inactive; nt = no result given.

SMILES	SENP8 block-1	SENP6 block	EBI2 antag	SENP8 block-2	AHR activator	SENP7 inh
COc1cc2c3c(c1)c(C1=NC(=S)NC1=O)c(O)n3C(C)(C)C=C2C	-3	-2	-5	30	-2	-4
O=C1NN(c2ccccc2)C(=O)/C1=C\c1cccc(OC(=O)c2cccs2)c1	29	12	-5	44*	0	5
CC(=O)c1c(O)cc2c3c1OC(C)(C)C1CCC(C)(CC31)O2 (stereo unspecified)	nt	nt	-8	31	nt	nt
NC(=S)N/N=C/c1c[nH]c2ccc(OCc3ccccc3)cc12	-16	7	8	-36	71*	11
Cc1ccc(NC(=O)COC(=O)[C@H](C)NC(=O)c2ccccc2)cc1S(=O)(=O)N1CCOCC1	-6	24	0	12	2	-1
COc1cc(/C=N/Nc2ccccn2)ccc1OCC(C)C	-15	-46	9	-23	71*	-9
Cc1cc(F)ccc1C(O)c1ncc(-c2ccccc2C(F)(F)F)[nH]1 (stereo unspecified)	nt	nt	5	8	nt	nt
O=C1c2ccccc2C(=O)N1CC1=NCCc2ccccc21	-2	13	5	8	14	0
O=C(Cn1c(C(=O)c2ccccc2)nc2ccccc21)c1ccc(Cl)cc1	nt	nt	-11	-15	nt	nt
CN(C)c1nc(-c2cn(CCC#N)c3ccccc23)cs1	9	-2	1	-3	62*	-8
CCCc1c(C(=O)Nc2ccc(OC)cc2)cnn1-c1ccccc1	1	8	7	24	73*	8
CC(OC(=O)c1ccc(-c2ccc([N+](=O)[O-])cc2)o1)C(=O)NC(N)=O (stereo unspecified)	-6	-12	-17	-222	13	-4
CCc1ccc2c(CN3CCc4cc(OC)c(OC)cc4C3)cc(=O)oc2c1	-9	8	11	-287	74*	-3
O=C(NC(=S)Nc1ccc2c(c1)OCCO2)c1ccccc1F	-9	-24	3	20	58*	2
COc1ccc(CNC(=O)Nc2nc(C(N)CCc3ccccc3)cs2)cc1 (stereo unspecified)	nt	nt	8	13	nt	nt
COc1ccccc1NC(=O)c1ccc(NC(=O)CN2CCCC2)cc1	0	-10	3	6	53*	0
CCOC(=O)c1ccc(NC(=O)COc2ccccc2CNCCc2ccccc2)cc1	-16	-23	14	12	50*	-2
O=C1CCCC/C=C\C[C@H](CC(=O)N(CCO)Cc2ccccc2)C(=O)N2CCC[C@@H]2CO1	4	14	0	19	0	3
COc1ccccc1OCC(=O)N/N=C/c1c(O)ccc2ccccc12	-1	-10	-1	-61	51*	1
Fc1ccccc1/C=N/NC(=S)Nc1ccc(Cl)cc1Cl	-5	-3	11	18	77*	-3
COc1cc(CNc2ccc(CNc3ncn[nH]3)cc2)ccc1OCC(=O)NC(C)(C)C	-5	-15	-6	15	56*	-1
O=C(NCCN1CCN(c2ccccc2)CC1)c1cccn2c(=O)c3cc(Cl)ccc3nc12	2	-1	20	-206	94*	-1
CC1CCc2sc(C(=O)NCCCn3ccnc3)cc2C1 (stereo unspecified)	-6	-16	0	4	51*	11
Cc1ccn2cc(-c3ccc(O)c(O)c3)nc2c1	56*	67*	2	-280	7	67*
O=C(Nc1cc(Cl)ccc1Oc1ccccc1)c1ccccc1F	0	-10	11	19	65*	-4
SMILES	SENP8 block-1	SENP6 block	EBI2 antag	SENP8 block-2	AHR activator	SENP7 inh
COc1cccc(C(NC(C)=O)c2nc(-c3ccc(F)cc3OC)cs2)c1 (stereo unspecified)	nt	nt	6	26	nt	nt
CCOC(=O)c1[nH]c2ccccc2c1NC(=S)Nc1cc(C)ccc1C	2	13	3	-368	60*	-8
Clc1nc(-c2ccccc2)cc(-c2ccc(Br)cc2)n1	-7	2	-10	13	69*	-4
Cc1ccc(-c2nnc(-c3ccccc3)c(N3CCOCC3)n2)cc1	-14	-21	15	-2	3	-2
S=C(Nc1ccc(N2CCOCC2)cc1)Nc1ccc2snnc2c1	0	-2	-3	2	55*	3
CC1(C)Oc2ccc(C(=O)NC3CC3)cc2N(CC(=O)N2CCOCC2)C1=O	2	0	-13	17	74*	4
COc1ccc(C(=O)NNC(=O)COc2ccc(Cl)cc2)c(OC)c1	-11	-16	15	6	73*	-15
COc1ccccc1C1CCN(C(=O)C2CCCCC2)CC1	0	-26	-2	23	1	4
CCOC(=O)Nc1sc(C)c(C)c1C(=O)OCC	-4	-11	2	26	2	7
O=C(Nc1c(Cl)cccc1Cl)c1ccc(-c2ccccc2)cc1	3	-4	14	9	-1	0
CC(/C=C(\NC(=O)c1ccccc1)C(=O)N=Nc1c(O)[nH]c2ccc(C)cc12)=C\c1ccccc1	-1	-8	-11	51*	27	3
CCOc1ccccc1NC(=O)Nc1ccc(Cl)cc1	52*	83*	-23	14	53*	72*
C/C(=N\Nc1ccc(C#N)cc1[N+](=O)[O-])c1ccc(O)cc1	0	-18	14	44*	-2	-3
NC(=O)C1=C(N=C2CCCCC2)CCCC1	nt	nt	-2	0	nt	nt
COc1cc(-c2nc3n(n2)C(c2ccc(F)cc2)C2=C(CCCC2=O)N3)cc(OC)c1OC (stereo unspecified)	-7	-4	4	-22	82*	-7
C=C1C(=O)O[C@H]2C[C@H]1[C@@H](OC(C)=O)C/C(C)=C/CC/C(C)=C\CC[C@]2(C)O	nt	nt	52*	6	nt	nt
COc1ccc(NC(=O)c2c(NC(=O)CNCc3ccco3)sc3c2CCC3)cc1	-3	-23	3	-8	53*	-6
O=C(Nc1ccccc1N1CCOCC1)c1ccc(Cl)nc1	-2	-16	7	10	60*	0
Cc1nc2ccc(NC(=S)NC3CCCCC3)cc2nc1C	18	38	7	-414	-4	16
CCOc1cc(C=C(C(=O)OC)C(=O)OC)ccc1OCc1ccc([N+](=O)[O-])cc1	-9	-29	59*	23	15	-3
CC[N+]1(C)CCC(=C2c3ccccc3CC(=O)c3sccc32)CC1 (stereo unspecified)	-2	-1	-12	20	1	3
CN1CCN(C2=C(Cl)C(=O)c3ccccc3C2=O)CC1	nt	nt	-14	73*	nt	nt
Cc1nn2c(-c3ccccc3)ccnc2c1Br	8	2	6	0	74*	-1
COc1ccc(CCNC(=O)CSc2nnc(Cc3cccn3C)n2C)cc1OC	-2	8	-4	13	-3	2
